Source: PubChem
DT40 TDP1 CPT = qHTS for Inhibitors of human tyrosyl-DNA phosphodiesterase 1 (TDP1): qHTS in cells in presence of CPT; chicken DT40 Tdp1-/-;hTDP1 cells + 20 nM CPT, ATP luminescence, 48 h; Potency, µM (titrated, usually from 46.2 µM), without a hit: at the top dose activity change, negative = growth inhibition, actives largely listed as inhibitors; 12% of 420,000 active; note: potency is the fitted concentration of half-maximal effect; nearly all actives have a fitted effect of over 55% in size
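Cell growth measured by CellTiter-Glo luminescence after a minimum 48 h, 37 C compound exposure with 20 nM CPT in Tdp1-knockout DT40 cells stably expressing hTDP1, seeded 400/well; qHTS titration format.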
HT1080NT lethal = qHTS for induction of synthetic lethality in tumor cells producing 2HG: qHTS for the HT-1080-NT fibrosarcoma cell line. 1.6% of 360,000 active. HT-1080-NT fibrosarcoma viability, CellTiter-Glo ATP luminescence, 48 h. Potency, µM (top dose mostly 46.1 µM), for the others: at the highest dose activity, negative = less viability, most hits filed as cytotoxic;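 note: NT is the 2HG producing partner of a matched IDH1 knockdown line; potency is the fitted concentration of half-maximal effect; 0% = DMSO-treated cells and -100% = media-only wells without cells; nearly all actives have a fitted effect of over 55% in size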
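750 cells/well, RPMI + 5% FBS; 2 h settle, compound pin-transfer, 48 h at 37 degrees C. CellTiter-Glo 10 min RT, luminescence. Normalized to DMSO and media-only wells.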
IL-1B inflam inh = qHTS for Inhibitors of Inflammasome Signaling: IL-1-beta AlphaLISA Primary Screen; 4.7% of 360,000 active; activity change, % at 57.5 µM; THP-1 LPS/ATP IL-1B secretion, AlphaLISA, 16 h; active compounds read low; AID 743279, 2014; in the data active = activity change below about -50%; inconclusive = mostly about -30% to -49%
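Secreted IL-1B measured by AlphaLISA bead assay after 16 h compound exposure of THP-1 cells; compounds (final up to 57.5 uM) added 1 h before LPS (250 ng/mL) and ATP (1.25 mM) stimulation; lower signal means less secretion.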
HT1080 IDH1KD tx = qHTS for induction of synthetic lethality in tumor cells producing 2HG: qHTS for the HT-1080-IDH1KD cell line; Potency, µM (doses to about 46.1 µM), without a hit: top-dose activity, negative = toxicity, most hits filed as cytotoxic; HT-1080 IDH1 knockdown viability, ATP luminescence, 48 h; 2% of 360,000 active;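 note: potency is the fitted concentration of half-maximal effect; 0% = DMSO wells and -100% = cell-free medium wells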
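After a 2 h attachment period, IDH1KD HT-1080 cells took pin-transferred compound for 48 h at 37 °C; ATP-based luminescence after 10 min room-temperature reagent incubation reported viability.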
TDP1 cell noCPT = qHTS for Inhibitors of human tyrosyl-DNA phosphodiesterase 1 (TDP1): qHTS in cells in absence of CPT | DT40 Tdp1-/- hTDP1 cells, no CPT, ATP luminescence, 48 h | Potency, µM (top dose mostly 46.2 µM), for inactives: top-dose activity change, negative = growth inhibition, hits mostly inhibitors | 15% of 420,000 active; note: potency is the fitted concentration of half-maximal effect; nearly all actives have a fitted effect of over 55% in size
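Growth of hTDP1-complemented DT40 Tdp1-knockout cells is measured by ATP luminescence after at least 48 hr compound exposure at 37 °C, with DMSO substituting for the 20 nM CPT used in the parallel screen.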
uPA surface inh = qHTS for Inhibitors of Cell Surface uPA Generation. Potency, µM (top dose mostly 38.3 µM), for the others: at the highest dose activity change, negative = inhibition, hits mostly inhibitors. 0.31% of 330,000 active. cell surface uPA generation assay, qHTS. AID 540303, 2011; active = well fitted inhibition curve with a large enough effect; inconclusive = small, poorly fitted or top-dose-only effect; inactive = no such curve, though single readings can be large or run the other way; tested in mouse RAW 264.7 cells; note: potency is the fitted concentration of half-maximal effect; nearly all actives have a fitted effect of over 55% in size
* hit, by the source's call; i = inactive; ? = inconclusive; / = not tested or not shown; [ ] = dose if it differs, or a comment. Compounds with a hit are over-represented: about 19% of the library has one in this group of screens. Unless noted, calls come from the whole dose curve; as a rule, active = well fitted curve in the direction sought with a large enough effect; inconclusive = small, poorly fitted or top-dose-only effect, or another doubt; inactive = no such curve, though single readings can be large; an effect the other way counts as inactive or inconclusive. Unless noted, % is set by controls: 0 for no effect and ±100 for the full control effect.

SMILES | DT40 TDP1 CPT | HT1080NT lethal | IL-1B inflam inh | HT1080 IDH1KD tx | TDP1 cell noCPT | uPA surface inh
CCOc1ccc(OCC(=O)NCCS(=O)(=O)N2CCN(c3ccccc3)CC2)cc1 | ? | -11% | 36 | -1% | ? | /
CC(=O)Nc1ccc(OC(=O)N2CCCC2)cc1 | 11% | 9% | -2 | 12% | 2% | 12%
FC(F)Sc1ccc(-n2cc(-c3ccc(Cl)cc3)[n+]3c2CCC3)cc1 | 9.2µM* | 3% | -19 | 5% | 8.2µM* | 2%
Cc1ccc(Sc2ncccc2O)cc1 | 1% | -18% | 22 | -20% | -2% | 6%
O=C1C=C(C2OC(CO)C(O)C2O)C(=O)N1 (stereo not given) | 4.6µM* | 5% | ? | 9% | 6.5µM* | ?
COc1ccc(C(=O)c2ccccc2C(=O)c2ccccc2)cc1 | ? | 1% | -5 | 4% | 16µM* | -1%
COc1cc(/C=C2/SC(=Nc3ccc(O)cc3)NC2=O)ccc1O | 1µM* | 0.65µM* | ? | 1.2µM* | 0.65µM* | -15%
CCOC(=O)C1(Cc2ccc(OC)cc2)CCN(C(=O)c2sc(C)nc2C)CC1 | 26µM* | 1% | 25 | -6% | 23µM* | 7%
CCCCSCCCNC(=O)c1cn(CC)c2ccc(S(=O)(=O)N(C)C3CCCCC3)cc2c1=O | ? | / | / | / | 16µM* | /
CC(=O)c1nnn(-c2ccc(C)cc2Cl)c1C | -5% | / | / | / | -2% | /
CCc1ccc(CN(C)C(=O)c2cc(COc3c(F)cccc3F)on2)cc1 | 23µM* | 7% | -58* | 17% | 16µM* | -1%
Cc1ccc([N+](=O)[O-])cc1S(=O)(=O)Nc1cccc(-c2ccc(N3CCOCC3)nn2)c1 | -14% | -26% | 6 | -14% | ? | -8%
CCCNC(=O)C1(C)CCCN(Cc2cccc(C#N)c2)C1 (stereo not given) | 18µM* | 3% | -14 | ? | 21µM* | /
Cc1cc(/C=N/Nc2nc(N3CCOCC3)nc(N3CCOCC3)n2)c(C)n1-c1ccccc1 | -26% | ? | -1 | -6% | ? | -3%
COc1cc(NC(=O)c2cc3ccccc3o2)ccc1NC(=O)c1ccco1 | -4% | -6% | -27 | 1% | -28% | 3%
COC(=O)CNc1c(-c2ccccc2)nc2ccc(Br)cn12 | ? | -6% | -21 | -3% | ? | -9%
Cc1nn(C)c(C)c1CN(C)S(=O)(=O)c1ccc(F)cc1 | ? | -13% | 28 | ? | 21µM* | 0%
C[C@@H]1CCC(=O)N(CC[C@H](N=[N+]=[N-])c2ccccc2)CC1 | 12% | 3% | 21 | 2% | ? | -5%
O=C(CC[C@H]1O[C@@H](n2cnc3c(NC(=O)c4ccccc4)ncnc32)[C@H](O)[C@@H]1O)NCC1CCN(Cc2ccccc2)CC1 | -5% | ? | 19 | 8% | -5% | /
COc1ccccc1-c1nnc(-c2ccc(C)cc2)o1 | -10% | 1% | / | -2% | ? | -11%
O=S(=O)(c1ccc(Cl)cc1)c1nc(-c2cccs2)oc1SCc1ccc(F)cc1 | 21µM* | / | / | / | ? | /
O=S1(=O)CC(O)C(O)CS1 (stereo not given) | 23µM* | 17% | 2 | ? | ? | /
CCn1c(SCc2ccc(C#N)cc2)nnc1-c1cccc(Cl)c1 | -10% | -5% | -73* | 5%[9.24 µM] | -27% | -6%
